Records with an inconclusive call do not appear. The source made the active and inactive calls. How the source made its calls: active means hit-call score of the fitted dose curve at least 0.9, where 1 is the maximum; inconclusive means response in the unintended direction; inactive means score below 0.9.
What was measured:
[1] = ACEA_AR_antagonist_AUC_viability: ACEA Biosciences xCELLigence Real-Time Cell Analysis on Androgen Receptor Antagonism for Viability (AID 2283776);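 further: 22Rv1 human prostate cancer cells growing on impedance electrode plates; area under impedance growth curve at 80 h after dosing as viability; hits lower the growth signal relative to DMSO meaning cytotoxicity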
How it was run: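 22Rv1 prostate cells, continuous dosing up to 100 uM final (0.5% DMSO max), duplicate plates. Growth measured by impedance; AUC at 80 h, loss of signal vs DMSO.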

[2] = ACEA_ER_AUC_viability: ACEA Biosciences xCELLigence Real-Time Cell Analysis on Estrogen Receptor Agonism for Viability (AID 2283782);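 further: continuous compound exposure with impedance area under curve over 80 h; hit means loss of impedance signal meaning reduced cell growth or viability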
How it was run: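 T-47D; phenol red-free RPMI1640 + 10% CS-FBS; 8 conc., 1:4 serial, max 100 uM final, ≤0.5% DMSO; n = 2; continuous exposure; impedance monitored to 80 h post-dose; AUC vs DMSO.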

AR (gene 367) [3] = biological target: AR (gene 367) (UniProt P10275); test: ACEA_AR_agonist_80hr: ACEA Biosciences xCELLigence Real-Time Cell Analysis on Androgen Receptor Agonism for Proliferation (AID 2283783);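 further: hits increase impedance growth signal above DMSO baseline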
How it was run: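 Androgen-driven proliferation in 22Rv1 cells is tracked as electrical impedance, taken 80 h after continuous exposure to compound (eight concentrations, 1:4 steps, maximum 100 uM final). Activity is fitted in the positive direction with DMSO as baseline.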

AR (gene 367) [4] = biological target: AR (gene 367) (UniProt P10275); test: ACEA_AR_antagonist_80hr: ACEA Biosciences xCELLigence Real-Time Cell Analysis on Androgen Receptor Antagonism for Proliferation (AID 2283787);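 further: 22Rv1 human prostate cancer cells with growth followed by electrical impedance; hits lower the impedance growth signal relative to DMSO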
How it was run: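 Growth-kinetic antagonist readout in 22Rv1 cells, taken 80 h after continuous compound exposure. Activity fitted as signal loss relative to DMSO negative control.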

[5] = STM_H9_NormalizedViability: Cytotoxicity Assessment at 120 hours in the Stemina devTOX quickPredict H9 human embryonic stem cell (hESC)-based Assay (AID 2283784)
How it was run: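 Pluripotent H9 hESCs were exposed, with chemical and media replaced every 24 h. Viability was read by CellTiter-Fluor fluorescence, background-corrected and normalized to the 0.1% DMSO neutral control per plate. Loss of signal was fitted.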

Chain of AR (gene 367) (P10275 whole entry, looked up): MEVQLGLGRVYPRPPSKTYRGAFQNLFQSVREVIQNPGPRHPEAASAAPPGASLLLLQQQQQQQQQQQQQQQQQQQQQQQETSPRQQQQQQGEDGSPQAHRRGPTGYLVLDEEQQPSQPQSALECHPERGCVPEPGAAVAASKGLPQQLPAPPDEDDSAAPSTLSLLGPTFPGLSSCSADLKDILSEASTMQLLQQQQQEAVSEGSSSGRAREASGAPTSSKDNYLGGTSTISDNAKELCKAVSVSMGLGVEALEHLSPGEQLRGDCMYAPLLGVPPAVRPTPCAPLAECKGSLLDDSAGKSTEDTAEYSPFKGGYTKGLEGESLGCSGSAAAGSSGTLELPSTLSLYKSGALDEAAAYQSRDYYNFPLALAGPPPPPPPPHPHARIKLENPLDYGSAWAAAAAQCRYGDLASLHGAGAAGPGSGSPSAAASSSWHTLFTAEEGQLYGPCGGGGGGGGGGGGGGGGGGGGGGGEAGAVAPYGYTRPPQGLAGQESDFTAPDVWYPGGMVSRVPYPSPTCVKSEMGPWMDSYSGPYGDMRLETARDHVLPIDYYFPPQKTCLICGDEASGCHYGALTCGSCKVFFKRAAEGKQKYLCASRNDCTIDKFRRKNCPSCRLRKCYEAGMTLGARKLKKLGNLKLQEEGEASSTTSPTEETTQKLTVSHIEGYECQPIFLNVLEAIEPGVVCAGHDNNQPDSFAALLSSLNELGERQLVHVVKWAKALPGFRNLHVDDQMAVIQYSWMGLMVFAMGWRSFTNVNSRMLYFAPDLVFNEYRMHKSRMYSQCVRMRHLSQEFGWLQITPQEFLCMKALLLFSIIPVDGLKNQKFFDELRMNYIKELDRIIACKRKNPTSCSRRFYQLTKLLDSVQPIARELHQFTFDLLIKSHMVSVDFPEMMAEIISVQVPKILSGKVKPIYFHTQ

CC(C)CCCCCCc1ccc(OCCOCCO)cc1
outcome [1]: inactive
outcome [2]: inactive
outcome (AR (gene 367) [3]): inactive
outcome (AR (gene 367) [4]): inactive

OCCc1ccccc1
outcome [1]: inactive
outcome [2]: inactive

CS(=O)(=O)OCCCCOS(C)(=O)=O
outcome [1]: inactive
outcome [2]: inactive
AC50 [5]: 23.6 µM (active)

OC[C@H]1O[C@@H]2O[C@H]3[C@H](O)[C@@H](O)[C@@H](O[C@H]4[C@H](O)[C@@H](O)[C@@H](O[C@H]5[C@H](O)[C@@H](O)[C@@H](O[C@H]6[C@H](O)[C@@H](O)[C@@H](O[C@H]7[C@H](O)[C@@H](O)[C@@H](O[C@H]8[C@H](O)[C@@H](O)[C@@H](O[C@H]9[C@H](O)[C@@H](O)[C@@H](O[C@H]1[C@H](O)[C@H]2O)O[C@@H]9CO)O[C@@H]8CO)O[C@@H]7CO)O[C@@H]6CO)O[C@@H]5CO)O[C@@H]4CO)O[C@@H]3CO
outcome [1]: inactive
outcome [2]: inactive

CCCOCCO
outcome [1]: inactive

CN1C(=O)c2ccccc2C1=O
outcome [1]: inactive

Clc1ccc(C(c2ccccc2Cl)C(Cl)Cl)cc1 (stereo not drawn)
outcome [1]: inactive
AC50 [2]: 29.2 µM (active)

O=C1NC2NC(=O)NC2N1 (stereo not drawn)
outcome [1]: inactive
outcome [2]: inactive

O=C1OC[C@H](Cc2cccc(O)c2)[C@H]1Cc1cccc(O)c1
AC50 [1]: 8.21 µM (active)

C=C(C)[C@@H]1CC=C(C)C(=O)C1
outcome [1]: inactive

C=C1C[C@]23C[C@@]1(O)CC[C@H]2[C@@]12C=C[C@H](O)[C@@](C)(C(=O)O1)[C@H]2[C@@H]3C(=O)O
outcome [1]: inactive
outcome [2]: inactive

CS(C)=O
outcome [1]: inactive
outcome [2]: inactive

O=[N+]([O-])c1ccc(O)cc1C(F)(F)F
AC50 [1]: 12.9 µM (active)

CCCC(C)=O
outcome [1]: inactive
outcome [2]: inactive

CCCCCCCCc1ccc(S(=O)(=O)O)cc1
outcome [1]: inactive

O=C(c1ccccc1)C(O)c1ccccc1 (stereo not drawn)
outcome [1]: inactive

CC(C)c1ccccc1O
outcome [1]: inactive
outcome [2]: inactive

CCCCCCCCCCCC(=O)OCC(O)CO (stereo not drawn)
outcome [1]: inactive
AC50 [2]: 50 µM (active)

Nc1ccc2cc(S(=O)(=O)O)cc(O)c2c1N=Nc1ccccc1C(F)(F)F
outcome [1]: inactive

COc1ccccc1N=Nc1c(S(=O)(=O)O)cc2cc(S(=O)(=O)O)cc(NC(C)=O)c2c1O
outcome [1]: inactive
outcome [2]: inactive

CCC1(C)NC(=O)NC1=O (stereo not drawn)
outcome [1]: inactive

Cc1ccc(S(=O)(=O)Oc2ccc(N=Nc3ccc(-c4ccc(N=Nc5c(O)ccc6cc(S(=O)(=O)O)cc(S(=O)(=O)O)c56)c(C)c4)cc3C)cc2)cc1
AC50 [1]: 2.55 µM (active)
outcome [2]: inactive
AC50 (AR (gene 367) [4]): 5.11 µM (active)

OCC(O)c1ccccc1 (stereo not drawn)
outcome [1]: inactive
outcome [2]: inactive

[O-]n1ccccc1=S.[O-]n1ccccc1=S.[Zn+2]
AC50 [1]: 22.9 µM (active)

CCCCC(CC)COC(C)=O (stereo not drawn)
outcome [1]: inactive

ON=C1CCCCC1
outcome [1]: inactive
outcome [2]: inactive

CCCC(=O)OC(C)(C)Cc1ccccc1
outcome [1]: inactive
outcome [2]: inactive

CCc1cc(C(C)(C)C)c(O)c(C(C)(C)C)c1
outcome [1]: inactive
AC50 [2]: 81.8 µM (active)

CC1CC(O)CC(C)(C)C1 (stereo not drawn)
outcome [1]: inactive
outcome [2]: inactive

O=C(CC(=O)c1ccccc1)c1ccccc1
outcome [1]: inactive

CCCCCCCC/C=C\CCCCCCCC(=O)OCC
outcome [1]: inactive

C=C[Si]1(C)O[Si](C)(C=C)O[Si](C)(C=C)O[Si](C)(C=C)O1 (stereo not drawn)
outcome [1]: inactive

Cc1cc(=O)oc2cc(N(C)C)ccc12
AC50 [1]: 0.177 µM (active)
outcome [2]: inactive

CC(CN=Cc1ccccc1O)N=Cc1ccccc1O (stereo not drawn)
AC50 [1]: 4.63 µM (active)

CC(C)CCCCCCCCCCCCCCC(=O)O
outcome [1]: inactive
AC50 [2]: 50 µM (active)

COC(=O)c1ccc(C)cc1C1=NC(C)(C(C)C)C(=O)N1 (stereo not drawn) (tested in a mixture with another compound)
outcome [1]: inactive
outcome [2]: inactive

CC(C)(N=C=O)c1cccc(C(C)(C)N=C=O)c1
AC50 [2]: 33.1 µM (active)

C[C@H]1O[C@@H](O[C@H]2[C@@H](O)C[C@H](O[C@H]3[C@@H](O)C[C@H](O[C@H]4CC[C@@]5(C)[C@H](CC[C@@H]6[C@@H]5C[C@@H](O)[C@]5(C)[C@@H](C7=CC(=O)OC7)CC[C@]65O)C4)O[C@@H]3C)O[C@@H]2C)C[C@H](O)[C@@H]1O
AC50 [1]: 0.0148 µM (active)
outcome (AR (gene 367) [3]): inactive
AC50 (AR (gene 367) [4]): 0.00928 µM (active)

COC(=O)C=C(C)CCC=C(C)C
outcome [2]: inactive

CCc1cc(Cc2cc(CC)cc(C(C)(C)C)c2O)c(O)c(C(C)(C)C)c1
AC50 [1]: 22.9 µM (active)
AC50 [2]: 11.7 µM (active)
AC50 (AR (gene 367) [4]): 24.1 µM (active)

CCOC(=O)CC(C)O (stereo not drawn)
outcome [2]: inactive

O=[N+]([O-])c1cccc(Cl)c1
outcome [2]: inactive

CC(=O)O[C@H]1C[C@@H]2CC[C@@]1(C)C2(C)C
outcome [1]: inactive
outcome (AR (gene 367) [3]): inactive
outcome (AR (gene 367) [4]): inactive

C=C(CC(=O)O)C(=O)O
outcome [2]: inactive

CC(=O)c1c(C)c([N+](=O)[O-])c(C(C)(C)C)c([N+](=O)[O-])c1C
outcome [2]: inactive

CN1CCOCC1
outcome [2]: inactive

C=CC(C)C#N (stereo not drawn)
outcome [2]: inactive

O=C1OC2(c3ccccc31)c1ccc(O)c(Br)c1Oc1c2ccc(O)c1Br
outcome [2]: inactive

CC1=CC[C@@]23C[C@@H]1C(C)(C)[C@@H]2CC[C@H]3C
AC50 [2]: 78.5 µM (active)

CCCCCCCCCCCCCC(=O)OCC(O)CO (stereo not drawn)
outcome [1]: inactive
outcome (AR (gene 367) [4]): inactive

c1ccc(CCc2ccccc2)cc1
outcome [2]: inactive

CC(=O)CC(=O)Nc1ccc(C)cc1C
outcome [2]: inactive

CCCCCCCC(=O)OCCCCCC
outcome [2]: inactive

BrCc1cccc(Oc2ccccc2)c1
outcome [1]: inactive
outcome [2]: inactive
outcome (AR (gene 367) [4]): inactive

O=C(O)c1cccnc1C(=O)O
outcome [2]: inactive

C=CC(=O)OCCC#N
AC50 [2]: 66.7 µM (active)

OCc1cccc(Oc2ccccc2)c1
outcome [1]: inactive
outcome (AR (gene 367) [3]): inactive

Nc1ccc(Cl)c([N+](=O)[O-])c1
outcome [2]: inactive

CCCCCCCCCC(C)C=O (stereo not drawn)
outcome [2]: inactive

CC=CC=CCOC(=O)C(C)C
AC50 [2]: 76.8 µM (active)

Cc1occc(=O)c1OC(=O)C(C)C
outcome [2]: inactive

NC1CCCCC1N (stereo not drawn)
AC50 [2]: 77.1 µM (active)

CCCC[P+](CCCC)(CCCC)CCCC
AC50 [2]: 91.7 µM (active)

CC/C=C\CC/C=C/CO
AC50 [2]: 50 µM (active)

NCc1ccco1
outcome [2]: inactive

CCCCCC(C=O)=Cc1ccccc1
AC50 [2]: 80 µM (active)

ClC(c1ccccc1)(c1ccccc1)c1ccccc1
AC50 [2]: 82.6 µM (active)

CC(C)CC(C)CC(O)CC(C)C (stereo not drawn)
outcome [2]: inactive

C=C(C)C(=O)OCCOCCOCCOC(=O)C(=C)C
outcome [2]: inactive

CCN(CC)C(=O)N(CC)CC
outcome [2]: inactive

CCOC(=O)C(C#N)=C(c1ccccc1)c1ccccc1
outcome [2]: inactive

CC(C)=CCCC(C)CC(=O)O (stereo not drawn)
outcome [2]: inactive

C/C=C(\C)C(=O)OCCc1ccccc1
AC50 [2]: 67.4 µM (active)

— PubChem BioAssay (EPA / NIEHS)
